The text below walks through data of PubChem BioAssay AID488895 (Broad Institute, 2010).

The structures appear in SMILES notation. Screen size: about 340,000 compounds; about 120 (0.035%) were called active. The sample as a whole holds a higher share of actives than the screen did. Values without a mark were called inactive.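 How the source made its calls: active means mean replicate inhibition at least 50% and at least half of replicates individually reaching 50%; inconclusive means only one of the two criteria met; inactive means neither criterion met.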

The experiment can be described thus: E. coli Tat export inhibitors, primary screen, MC4100, TorA-mCherry reporter, fluorescence, single point (AID 488895).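 Further: exported cargo escapes ClpAP degradation while cytoplasmic cargo is degraded and loses fluorescence; 0% = median of neutral control wells and 100% = median of NaSCN control wells.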 The conditions noted are these: at 10 µM, hits give high values.
Consider `Cn1cc(CN2CCCCC2c2ccccn2)c(-c2ccc3c(c2)OCCO3)n1` (stereo not given), for which the inhibition – broadly, the change of the read-out against control, counted positive when it falls – was 3%.
Then `CCc1nc(C)cn1S(=O)(=O)c1cc([N+](=O)[O-])ccc1Cl`, with -13.2%.
Next, `Cc1ccc(NC(=S)NC(NC(=O)Cc2cccc3ccccc23)C(Cl)(Cl)Cl)cc1` (stereo not given): -13%; `COc1ccccc1N(CCOc1ccccc1)S(=O)(=O)c1ccccc1`: 10%.
Next, `C[n+]1ccccc1C1CCCC/C1=N\Nc1ccc([N+](=O)[O-])cc1[N+](=O)[O-]` (stereo not given): -6.35%; `O=C(Cc1ccccc1F)NC1CCSc2ccccc21` (stereo not given): -4.99%; `Cc1cc(N2CCCC2=O)cc(C)c1S(N)(=O)=O`: -6.67%.
With `O=C(CCc1nnc2ccc(NCc3ccccc3Cl)nn12)NCC1CCN(C2CCCC2)C1` (stereo not given), the inhibition was 1.11%.
Next, `CCC(C)(C(=O)NC1CCCCC1)N(C)C(=O)c1ccc2c(c1)OCO2` (stereo not given): 4.87%; `O=C(COc1coc(CN2CCN(c3ccccc3)CC2)cc1=O)N1CCc2ccccc21`: -5.1%.
Then `COc1ccccc1NC(=S)N1CCN(c2ccc(F)cc2)CC1`, with 1.21%; and `CC(C)CC(O)C1CCN(C(=O)CCc2nnc(-c3ccc4c(c3)OCO4)o2)CC1` (stereo not given), with -2.64%; and `CCn1cc(/C=C(\NC(=O)c2cc(OC)c(OC)c(OC)c2)C(=O)N2CCN(C)CC2)c2ccccc21`, with 6.75%.
Next, `Cc1c(C)c2cc3c4c(oc3c(C)c2oc1=O)CCCC4`: -3.36%; `CC1C(=O)Nc2ccc(S(=O)(=O)N3CCN(c4ccccc4F)CC3)cc2NC1=O` (stereo not given): 2.39%; `CC(C)c1ccc(NC(=O)C2CCCN(S(=O)(=O)c3cccnc3)C2)cc1` (stereo not given): -2.58%.
On to `CN(C)[C@@H]1C(=O)C(C(N)=O)=C(O)[C@@]2(O)C(=O)C3=C(O)c4c(O)ccc(Cl)c4[C@@H](O)[C@H]3C[C@@H]12`, for which the inhibition was 151% (active).
Then `O=[N+]([O-])c1ncc(Br)cc1Nc1ccccc1`, with -4.47%; and `C=CCN(CC=C)CCOc1ccccc1[N+](=O)[O-]`, with -4.39%; and `CN(C(=O)CN(CCO)CC(=O)N(C)C(C)(C)Cc1ccccc1)C(C)(C)Cc1ccccc1`, with 19.2%.
Take `O=C(NCCCN1CCN(c2ccc(F)cc2)CC1)Nc1ccc([N+](=O)[O-])cc1`: the inhibition is 10.8%.
As for `COc1cc(C2CC(=O)Oc3cc(OC)c(OC)c(OC)c32)cc(OC)c1OC` (stereo not given), the inhibition is 0.529%.
Next, `Cc1ccc(CSCC2Nc3ccc(C(=O)N4CCN(c5ccc(F)cc5)CC4)cc3NC2=O)cc1` (stereo not given): -4.6%; `COc1cc(OC)cc(C(=O)NC2CCN(C(=O)N3c4ccccc4Sc4ccccc43)CC2)c1`: 9.12%; `CC(C#N)OC(=O)c1cccnc1SCC(=O)Nc1ccc2c(c1)OCO2` (stereo not given): -6.97%.
As to `O=C(NC(=S)NC1CCSC1=O)c1ccccc1F` (stereo not given), the inhibition is -9.37%.
Next, `COc1cc(NS(=O)(=O)c2ccc(NC(=O)c3ccc([N+](=O)[O-])cc3)cc2)ncn1`: -6.48%; `COCCCNC(=O)C1CC(=O)N(CCc2ccccc2)C1` (stereo not given): 4.61%.
Then `COc1ccc(CNC(=O)C(NS(=O)(=O)c2cccc3nsnc23)C(C)C)cc1` (stereo not given), with -12.3%; and `COc1ccccc1C(=O)N/C(=C/c1ccc2c(c1)OCO2)C(=O)Nc1cccc(C(=O)O)c1`, with 0.855%.
Consider `O=C(CCc1[nH]c2ccccc2c1Sc1ccccc1)N(CCO)CCO`, for which the inhibition was -4.7%.
`COc1cc(C(=O)N2CCN(C/C=C/c3ccccc3)CC2)cc(OC)c1C`: the inhibition is 6.19%.
In the case of `COC(CCN(C)C)(c1ccccc1)c1ccccc1`, the inhibition is -2.82%.
Then `O=C(NC(C(=O)NCCN1CCOCC1)C12CC3CC(CC(C3)C1)C2)C1CCCCC1` (stereo not given), with 6.49%; and `NC(=O)CCC(NS(=O)(=O)c1ccc(Cl)cc1)C(=O)NCc1ccccc1Cl` (stereo not given), with -7.83%; and `O=C(NCc1ccco1)c1ccc(NS(=O)(=O)c2cccc([N+](=O)[O-])c2)cc1`, with -12.7%.
Next, `COc1ccccc1N1CCN(C(=O)C2Cc3ccccc3CN2C(=O)c2ccco2)CC1` (stereo not given): -8.37%; `COc1ccccc1CNS(=O)(=O)c1c(C)[nH]c(C)c1C(=O)N1CCCCC1`: -2.57%.
Then `COC(=O)C1CCN(CC(N)=O)CC1`, with -3.53%; and `CC(N)C12CC3CC(CC(O)(C3)C1)C2` (stereo not given), with -2.5%; and `CC(=O)NC(C(=O)NCC(N)=O)C(C)C` (stereo not given), with -5.64%.
On to `Cc1nn(C)c(Oc2ccc(Cl)cc2)c1C=O`, for which the inhibition is -0.515%.
Next, `O=C(CNC(=O)c1cc(S(=O)(=O)N2CCOCC2)ccc1N1CCCC1)Nc1ccc(F)c(F)c1`: -7.06%.
Next, `CCOC(=O)N1CCN(C(=O)c2ccccc2N(Cc2ccccc2)S(=O)(=O)c2ccc(OC)cc2)CC1`: -2.32%; `O=C(CN1CCN(S(=O)(=O)c2ccc(F)cc2)CC1)NC1CC1`: 2.17%.
On to `Cc1noc(C)c1COc1cccc(C(=O)Nc2cccnc2)c1`, for which the inhibition is 11.3%.
Consider `Cc1nc(C(=O)N2CCCC(C(=O)c3ccc(Cl)cc3)C2)cs1` (stereo not given), for which the inhibition is 0.604%.
Take `Cc1nc2ccc(C(=O)N3CCSCC3)cc2s1`: the inhibition was -5.07%.
Then `NS(=O)(=O)c1cc(C(=O)OCC(=O)NNC(=O)c2ccccc2)ccc1Cl`, with -3.95%; and `COc1ccccc1NC(=O)c1cc(N2C(=O)C3C4CCC(C4)C3C2=O)ccc1Cl` (stereo not given), with -14.7%.
`CCN(CC)c1ccc(C(=O)c2cnc(/N=C/N(C)C)s2)cc1`: the inhibition is 12.9%.
Next, `C=CCn1c(SCC(=O)Nc2ccc(NC(C)=O)cc2)nc2sc(C)c(C)c2c1=O`: -0.334%.
Then `COc1ccc(N(CC(=O)NCc2ccc(F)cc2)C(=O)CCC(=O)Nc2nccs2)cc1`, with 2.29%; and `Cn1c(SCC(=O)N2CCCCC2)nc2c(c1=O)SCC2`, with 1.18%; and `CCn1ccnc1CN(C)C(=O)c1ccc2nc(Cc3ccc(OC)cc3)oc2c1`, with -0.56%.
Then `O=S1(=O)CCO[C@H]2Cc3ccccc3[C@H]2N1Cc1ccccc1`, with -48.1%; and `O=C1C(Cl)=C(Oc2ccccc2)C(=O)c2ccccc21`, with -14.1%; and `Cc1ccc(/C=N/NC(=O)COc2ccccc2-c2ccccc2)cc1`, with 0.565%.
Take `CC1CCCN(C(=O)c2ccc3c(c2)C(=O)N(CCC2=CCCCC2)C3=O)C1` (stereo not given): the inhibition is 5.37%.
Next, `CC1CCCCC1NC(=O)Cn1c(=O)cnc2ccccc21` (stereo not given): 2.53%; `CC[C@]12c3[nH]c4cc(CCC(=O)N(C)C)ccc4c3CCN1C(=O)[C@@H](CC(=O)NCCCN(C)C)C[C@@H]2C(=O)N1CCN(C(=O)c2ccco2)CC1`: -1.81%.
Next, `COc1cc(C2C(C#N)=C(C)NC3=C2C(=O)CC(C)(C)C3)ccc1O` (stereo not given): 4.04%; `COc1ccc(COCCN2CCN(S(=O)(=O)c3ccccc3)CCC2=O)cc1`: 1.02%.
Then `CC1(C)C(=O)CCC2(C)C1=CCC1C2C(=O)CC2(C)C1CCC2(O)C(=O)CO` (stereo not given), with -1.57%; and `C=CCSC(CC)(CC)C(N)=O`, with -4.28%.
In the case of `COCCNc1nc(N)c([N+](=O)[O-])c(NCCO)n1`, the inhibition was -3.96%.
Then `COc1ccc(C2NCCCC2c2ccccc2)cc1` (stereo not given), with 0.669%; and `CCCCNC(=O)c1cn(CC)c2cc(N3CCN(C(=O)c4ccco4)CC3)c(F)cc2c1=O`, with -4.43%.
Then `Cc1cccc(NS(=O)(=O)c2cc(Cl)ccc2Cl)n1`, with 1.57%.
As to `CCn1cc(S(=O)(=O)c2cccc(C)c2)c(=O)c2cc(F)c(N3CCN(C)CC3)cc21`, the inhibition is -3.59%.
Next, `COC(=O)c1c(C)oc(C)c1S(=O)(=O)Nc1ccc(C(C)C)cc1`: 8.29%.
Then `CCC(=O)N1c2ccccc2NC2=C(C(=O)CCC2)C1c1ccco1` (stereo not given), with -4.89%; and `Cc1ccc(S(=O)(=O)N2CCN(C(=O)COC(=O)CNC(=O)c3ccc(C(C)(C)C)cc3)CC2)c(C)c1`, with 6.64%; and `COCCN1C(=O)C(=O)/C(=C(/O)c2ccc(S(=O)(=O)N3CCCCC3)cc2)C1c1ccc(OC)c(OC)c1` (stereo not given), with -4.83%.
Then `CCCNC(=O)N1CCC(c2ccc3c(c2)OCO3)CC1`, with 3.31%.
Consider `CC1(C)CC(=O)C(CC(=O)N2CCC(Cc3ccccc3)CC2)C(=O)C1`, for which the inhibition was 3.6%.
Then `Cc1ccc(SCC(=O)c2cc(C)c(OC(=S)N(C)C)c(C)c2)cc1`, with 5.72%; and `COCCCNC(=O)C1CC(=O)N(CCc2ccc(F)cc2)C1` (stereo not given), with 3.6%; and `C=CCCC(=O)N1C[C@H]2CON(C)[C@H]2C[C@H]1c1cccc(Nc2ccccc2)c1`, with 1.87%.
Then `COC(=O)c1c(C(=O)OC)c(-c2cccc(C)c2)n2c1CS(=O)C2` (stereo not given), with 4.25%; and `O=C(O)c1ccccc1OCc1ccccc1Cl`, with -2.88%.
Next, `CC1(C)CC(=O)C(N=Nc2c(F)cccc2F)=C(O)C1`: -8.43%; `Cc1ccc(NC(=S)N(CCN(C)C)Cc2cccs2)cc1C`: -0.631%; `O=C(CNC(=O)OCc1ccccc1)NC1CCCCNC1=O` (stereo not given): 10.8%.
For `CCc1ccccc1N1C(=O)C2C3CC(=O)C(c4ccccc43)C2C1=O` (stereo not given), the inhibition was -1.63%.
Next, `c1ccc2c(-c3nn4nnnc4c4ccccc34)cccc2c1`: 13.5%; `CCCn1c(SCC(=O)c2ccc3c(c2)OCCO3)nnc1C(C)C`: 1.9%.
Next, `CC1Cc2ccccc2N1C1=CC(=O)CC(C)(C)C1` (stereo not given): -0.619%; `CCSc1sc(CC)cc1C=O`: -5.06%.
`Nc1nc(Sc2ncccc2[N+](=O)[O-])n[nH]1`: the inhibition was -8.21%.
